About 83,000 compounds went through this panel and 20% of them were active in at least one assay; those are over-represented in the sample as a whole.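 Assay: single dose, 48 h. Readout: percent growth (0 = no net growth; negative = cell death). Active: <10.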 Active and inactive are the calls of the source.
Legend:
Experiment in all cases: NCI-60 one-dose screen, 48 h (100 = growth as untreated, 0 = no growth, -100 = all killed)
Conditions in all cases: 10 µM unless noted
[1] = tested on: SR leukemia
[2] = tested on: RPMI-8226 leukemia
[3] = tested on: OVCAR-8 ovarian
[4] = tested on: OVCAR-5 ovarian
[5] = tested on: OVCAR-4 ovarian
[6] = tested on: SK-OV-3 ovarian
[7] = tested on: IGROV1 ovarian
[8] = tested on: HS 578T breast
[9] = tested on: NCI/ADR-RES ovarian

Measured: growth

COc1ccc(-c2cc(-c3ccc(N4CCOCC4)cc3)n3c(n2)nc2ccccc23)cc1OC
inactive: [1] 70.3% | [2] 57.5% | [3] 82.5% | [4] 108% | [5] 87.9% | [6] 118% | [7] 95.1% | [8] 98.2% | [9] 87.9%

COc1ccc(/C=N\NC(=O)c2cnn(CC(O)c3ccccc3)c2N)cc1OCc1ccc(Cl)cc1 (stereo unspecified)
inactive: [1] 65.8% | [2] 65.5% | [3] 74% | [4] 79.9% | [5] 74.1% | [6] 93.8% | [7] 91.9% | [8] 43.2% | [9] 72.2%

C1=CC(c2nn3c(-c4ccccc4)nnc3s2)=Cc2ccccc2O1
inactive: [1] 11.9% | [2] 35.6% | [3] 65.5% | [4] 87.6% | [5] 73.7% | [6] 106% | [7] 64.3% | [8] 61.1% | [9] 85.2%

O=C(COc1ccc(/C=C2\C(=O)Nc3ccc(F)cc32)cc1)Nc1ccccc1
inactive: [1] 86.1% | [2] 103% | [3] 98.7% | [4] 95.8% | [5] 100% | [6] 96.9% | [7] 109% | [8] 105% | [9] 101%

CCCCc1nc2c(N)nc3ccccc3c2n1Cc1cccc(CN)c1
inactive: [2] 42.5% | [3] 63.9% | [4] 109% | [5] 53.6% | [6] 91.2% | [7] 62.8% | [8] 67.2% | [9] 93.5%
active: [1] 2.23%

O=C(CCCCCC/C=C\c1csc(Br)n1)NO
inactive: [1] 50.6% | [2] 53.9% | [3] 76% | [4] 80.1% | [5] 87.5% | [6] 95.1% | [7] 81.9% | [8] 87.1% | [9] 64.6%

O=C1C(N2CCN(c3ccccc3)CC2)=C(Cl)C(=O)c2ncccc21
inactive: [2] 35.5% | [3] 73.5% | [4] 107% | [5] 66% | [6] 91.5% | [7] 70% | [8] 79.8% | [9] 77%
active: [1] 3.69%

O=C(COc1ccc(/C=C2\C(=O)Nc3cc(Cl)ccc32)cc1)Nc1ccc(Cl)cc1
inactive: [1] 54.8% | [2] 60.4% | [3] 63.4% | [4] 67.7% | [5] 66.5% | [6] 87.1% | [7] 73.3% | [8] 79.1% | [9] 66.8%

CS(=O)(=O)c1ccc(/C(=N/N=C(N)N)c2ccc(Cl)cc2)cc1
inactive: [1] 35.1% | [2] 101% | [3] 103% | [4] 99.7% | [5] 98.4% | [6] 87.2% | [7] 85.6% | [8] 91.8% | [9] 102%

COc1ccc([C@@H]2C(=O)N(c3cc(OC)c(OC)c(OC)c3)[C@H]2c2ccc(OC)c(O)c2)cc1
inactive: [1] 20% | [2] 13.1% | [3] 10.6% | [4] 32.4% | [5] 58.9% | [6] 30.3% | [7] 22.5% | [8] 14.9% | [9] 13.6%

N#Cc1cccc(-c2cc(-c3ccc4c(c3)OCCO4)[nH]n2)c1
inactive: [1] 12.4% | [2] 18.3% | [3] 35.3% | [4] 71.8% | [5] 79.2% | [6] 54.3% | [7] 36.5% | [8] 40.1% | [9] 20%

O=C(Nc1cc(C(F)(F)F)cc(C(F)(F)F)c1)Nc1ccc2oc(=O)ccc2c1
active: [2] -21.5% | [6] -1.5% | [9] 4.16%
inactive: [1] 14% | [3] 14.2% | [4] 18% | [5] 32.6% | [7] 17.3% | [8] 36.8%

O=C(Nc1ccc(Cl)c(C(F)(F)F)c1)Nc1ccc2oc(=O)ccc2c1
active: [2] -1.56%
inactive: [1] 45.6% | [3] 43.4% | [4] 75.6% | [5] 43.3% | [6] 81% | [7] 30.7% | [8] 83.1% | [9] 19.6%

Cc1ccccc1Nc1nc(SC(C)C)nc(-c2ccccc2)c1C#N
inactive: [1] 89.6% | [2] 83.8% | [3] 19.9% | [4] 71.9% | [5] 13.4% | [6] 94.3% | [8] 63.1% | [9] 34.7%
active: [7] -50.3%
